Laboratory results reported in PubChem BioAssay (NCI).
“And” between values parts separate entries of the source, which are not always exact repeats. Identical values can stand only once. Compounds without any hit were thinned out: in the full panel of roughly 79,000, 15% have a hit. Where a structure was tested more than once in an assay, its records may differ in their call. The source made the active and inactive calls. Rule as the data show it: active = growth inhibition above about 70%; inactive = the rest.

Legend:
[1] = NCI Yeast Anticancer Drug Screen. Data for the rad50 strain (AID 155);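 also: 0% = growth of vehicle-only cultures of the same strain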; settings: S. cerevisiae rad50 strain growth inhibition; at 50.0 µM; stronger effect = higher value
Method in brief: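 Compounds were tested on a yeast strain with an engineered DNA damage repair alteration; the reported value is growth inhibition normalised to vehicle treatment.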

[2] = NCI Yeast Anticancer Drug Screen. Data for the mec2-1 strain (AID 157); settings: S. cerevisiae mec2-1 strain, at 50.0 µM, stronger effect = higher value
Method in brief: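 Cells of the genetically defined mec2-1 yeast strain are incubated with test compound. Inhibition of growth is calculated against vehicle-treated controls.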

[3] = NCI Yeast Anticancer Drug Screen. Data for the sgs1 mgt1 strain (AID 161);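 also: 0% = growth of cultures given vehicle only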; settings: S. cerevisiae sgs1 mgt1 strain, at 50.0 µM, stronger effect = higher value
Method in brief: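 Inhibition of yeast growth, normalised to vehicle-treated controls, is reported for a strain bearing genetic alterations in DNA damage repair.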

[4] = NCI Yeast Anticancer Drug Screen. Data for the cln2 rad14 strain (AID 165);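 also: 0% = growth equal to vehicle treated cultures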; settings: S. cerevisiae cln2 rad14 strain, at 50.0 µM, stronger effect = higher value
Method in brief: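 The screen exposed genetically defined yeast (cln2 rad14) to test compounds and scored growth inhibition relative to vehicle-treated controls.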

[5] = NCI Yeast Anticancer Drug Screen. Data for the bub3 strain (AID 167); settings: S. cerevisiae bub3 mutant strain, at 50.0 µM, stronger effect = higher value
Method in brief: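 Growth of a checkpoint-deficient yeast mutant is measured after compound exposure. Values represent inhibition relative to vehicle.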

[6] = NCI Yeast Anticancer Drug Screen. Data for the mlh1 rad18 strain (AID 175); settings: S. cerevisiae mlh1 rad18 strain growth inhibition; at 50.0 µM; stronger effect = higher value
Method in brief: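 Compound-treated yeast growth, normalised to vehicle controls. Strain bears defined DNA repair mutations.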

Measured: growth inhibition

CC(=O)O[C@H]1CCC2[C@@H]3CC[C@]4(C)CC(=O)C=C[C@]4(C)C3CC[C@@]21C (stereo partly drawn)
active: [1] 84.7% | [2] 90.5% | [3] 88% | [4] 85.1% | [5] 87.1% | [6] 89.3%

C(#Cc1ccccc1)c1ccccc1
inactive: [1] 29.1% | [2] 5.25% | [3] 20.3% | [4] -13.6% | [5] -11.3% | [6] -3.6%

NC(=O)CCCc1ccc([As]=O)cc1 (stereo not drawn)
inactive: [1] -8.7% | [2] -11.9% | [3] -8.85% | [4] -27.1% | [5] -0.25% | [6] 9.75%

CCCCCC[C@@H](O)[C@@H]1C2=C(C[C@H]([C@H](O)[C@@H]3CC=CC(=O)O3)CC3=C(C(=O)OC3=O)[C@@H]1O)C(=O)OC2=O
inactive: [1] 20.6% | [2] 2.75% | [3] 26.7% | [4] 9.5% | [5] 16.7% | [6] 19.6%

C=CC(N)=O (tested in a mixture with another compound)
inactive: [1] 1.15% | [2] -7.1% | [3] 8.2% | [4] 0.4% | [5] 15.8% | [6] 2.2%

CC[C@@]1(O)C(=O)OCc2c1cc1n(c2=O)Cc2c-1nc1ccccc1c2C=Nc1ccccc1N[C@@H]1c2cc3c(cc2[C@@H](c2cc(OC)c(O)c(OC)c2)[C@H]2C(=O)OC[C@@H]21)OCO3
active: [1] 78.8% and 86.8% | [2] 71.7% and 80.9% | [3] 76.5% and 84.7%
39.6% (inactive) and 85.8% (active): [6]
63% (inactive) and 82% (active): [4]
69.9% (inactive) and 85.9% (active): [5]

O=[N+]([O-])CCCl
inactive: [1] 3.8% | [2] 2.1% | [3] -3.4% | [4] 3.9% | [5] 3.95% | [6] -3.9%

CCCC1C(=O)NC(=O)NC1=O
inactive: [1] 6.3% | [2] -6% | [3] -0.75% | [4] -10.9% | [5] 3.75% | [6] -1.05%
